From PubChem BioAssay
Most compounds without a hit are left out; they make up all but 6.2% or so of the library.
HT1080 IDH1KD tx: HT-1080 IDH1 knockdown cell toxicity (counter line); HT-1080 IDH1 knockdown viability, ATP luminescence, 48 h; 2% of 360,000 active; Potency, µM (highest dose often 46.1 µM), actives largely listed as cytotoxic
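In this qHTS, HT-1080 cells depleted of IDH1 are exposed for 48 h at 37 °C to compound titrations. Toxicity is scored from CellTiter-Glo luminescence, with DMSO as full viability and medium alone as none.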
ATXN2 expr inh: reduces ATXN2 reporter expression in HEK-293 cells. Potency, µM (titrated, usually from 57 µM), actives largely listed as inhibitors. HEK-293 ATXN2-luciferase reporter, luminescence, 24 h. 0.72% of 360,000 active; note: nearly all actives have a fitted effect of over 55% in size
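qHTS (up to 57 uM final) was run with 24 h compound exposure of reporter cells at 37 °C. Each well was multiplexed: SteadyGlo luminescence measured ATXN2-luciferase expression after a fluorogenic Gly-Phe-AFC viability readout (25 uM final).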
ATXN viability: cell viability loss in ATXN counter-screen; AID 651635; Potency, µM (series often up to 56.7 µM), hits mostly cytotoxic; S2 cells (HEK-293 line with an ATXN2-luciferase reporter) viability, CellTiter-Fluor protease fluorescence, 24 h; 0.49% of 400,000 active; note: nearly all actives have a fitted effect of over 40% in size
KB-V1 cytotox: kills drug-selected multidrug resistant KB-V1 cells; KB-V1 MDR cells viability, CellTiter-Glo, 72 h; Potency, µM (top dose mostly 46.1 µM), hits mostly cytotoxic; 3.4% of 400,000 active; AID 1347076; note: nearly all actives have a fitted effect of over 60% in size
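Compound-treated KB-V1 multidrug-resistant cells, 72 h, 37 degrees C; viability by CellTiter-Glo. Fitted qHTS curves give the values.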
KB-3-1 tox: kills parental KB-3-1 adenocarcinoma cells; KB-3-1 viability, CellTiter-Glo ATP luminescence, 72 h; AID 1347075; Potency, µM (series often up to 46.1 µM), hits mostly cytotoxic; 1.4% of 400,000 active; note: nearly all actives have a fitted effect of over 60% in size
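KB-3-1 cells, DMEM (no phenol red) + 10% FBS; compound by pin transfer, 72 h, 37 °C. Readout: CellTiter-Glo luminescence after 10 min. Data normalized, curve-fitted.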
HT1080NT lethal: kills 2HG-producing HT-1080-NT fibrosarcoma cells. HT-1080-NT fibrosarcoma viability, CellTiter-Glo ATP luminescence, 48 h. Potency, µM (doses to about 46.1 µM), actives largely listed as cytotoxic. 1.6% of 360,000 active. AID 686970;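 note: NT is the 2HG producing partner of a matched IDH1 knockdown line; nearly all actives have a fitted effect of over 55% in size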
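HT-1080-NT; 750 cells/well; 5% FBS RPMI; 48 h compound, 37 degrees C; CellTiter-Glo luminescence; curve fitting and curve-class assignment.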
Large screens that a line does not name were inactive. Calls come from the whole dose curve; as a rule, active = well fitted curve in the direction sought with a large enough effect; inconclusive = small, poorly fitted or top-dose-only effect, or another doubt; inactive = no such curve, though single readings can be large; an effect the other way counts as inactive or inconclusive.

Nn1cc(-c2ccccc2)nc1SCC(=O)NCCc1ccccc1	KB-V1 cytotox 23µM
COc1ccc(/C=N/NC(=O)c2cccc([N+](=O)[O-])c2)c2ccccc12	ATXN2 expr inh 18µM, ATXN viability inconclusive
Oc1ccc(CNc2ccc(F)cc2)c2cccnc12	HT1080 IDH1KD tx 18µM, KB-3-1 tox inconclusive, HT1080NT lethal 18µM
Cc1cc(C)nc(N/N=C/c2cccc3ccccc23)n1	KB-V1 cytotox 18.4µM
COc1cccc(C2NC(=S)NC3=C2CCc2ccccc23)c1 (stereo not drawn)	none
O=c1cc(-c2ccccc2)oc2cccc(O)c12	none
CCN(CC)c1ccc(/C=N/N(c2ccccc2)c2ccccc2)c(O)c1	KB-V1 cytotox 16.4µM
COc1cc(OC)c(/C=C/c2cc3ccccc3c[n+]2C)c(OC)c1	KB-3-1 tox 0.92µM (no result: HT1080 IDH1KD tx, ATXN2 expr inh, ATXN viability, HT1080NT lethal)
O=C(NC(=S)Nc1ccccc1N1CCCCC1)c1ccc(-c2cccc([N+](=O)[O-])c2)o1	none
CCOC(=O)CSc1nc2c([nH]c3ccccc32)c(=O)n1-c1ccc(OCC)cc1	none (no result: HT1080 IDH1KD tx, HT1080NT lethal)
CCOc1ccc(C(=O)C(CN2CCOCC2)c2ccccc2)cc1 (stereo not drawn)	HT1080 IDH1KD tx 9.2µM, ATXN2 expr inh 28µM, KB-V1 cytotox inconclusive, KB-3-1 tox inconclusive (no result: ATXN viability)
COc1ccc(-c2nc3ccccc3s2)cc1NC(=O)c1cccc([N+](=O)[O-])c1C	none (no result: HT1080 IDH1KD tx, HT1080NT lethal)
COc1cc(/C=N/NC(=O)c2ccc(O)cc2)ccc1Oc1ccc([N+](=O)[O-])cn1	HT1080 IDH1KD tx 18µM, HT1080NT lethal inconclusive (no result: ATXN2 expr inh)
O=C(c1ccc(S(=O)(=O)c2ccccc2)cc1)N1CCc2ccccc2C1	KB-V1 cytotox 18µM
COc1cccc(NS(=O)(=O)c2ccc3c(c2)N(C)C(=O)CC(=O)N3C)c1	KB-V1 cytotox inconclusive (no result: HT1080 IDH1KD tx, HT1080NT lethal)
Cc1ccc2c(c1)N(CC(=O)N1CCCCC1)C(=O)CO2	KB-V1 cytotox inconclusive, KB-3-1 tox inconclusive
COCCCNC(=O)c1c(NC(=O)c2cc(=O)c3ccccc3o2)sc2c1CCCC2	none (no result: HT1080 IDH1KD tx, HT1080NT lethal)
CCc1ccc(NC(=S)NC2CC3CCCC(C2)N3Cc2ccccc2)cc1 (stereo not drawn)	ATXN viability inconclusive (no result: ATXN2 expr inh)
N#CC1=C(SCC(=O)NC2CCCCC2)NC(=O)CC1c1ccco1 (stereo not drawn)	KB-3-1 tox 15µM
CCCCNS(=O)(=O)c1ccc2nc(SCC(=O)Nc3sccc3C#N)[nH]c2c1	HT1080 IDH1KD tx 21µM, ATXN2 expr inh inconclusive, ATXN viability inconclusive, KB-3-1 tox inconclusive, HT1080NT lethal inconclusive
CCCCCCSc1ccc(-c2nc3ccc(C)cn3c2NCCCC)cc1OC	HT1080 IDH1KD tx inconclusive, ATXN viability 28µM, KB-V1 cytotox 21µM, KB-3-1 tox inconclusive, HT1080NT lethal 21µM
CCN(CC)c1ccc(NS(=O)(=O)c2ccc(-c3coc(C)n3)cc2)c(C)c1	KB-V1 cytotox inconclusive (no result: HT1080 IDH1KD tx, HT1080NT lethal)
Oc1cc(-c2ccc(N3CCCCC3)nc2)cc2cccnc12	ATXN2 expr inh inconclusive, KB-V1 cytotox inconclusive, KB-3-1 tox 5.2µM (no result: HT1080 IDH1KD tx, HT1080NT lethal)
CCc1cccc2c(C(=O)C(NCCCOC)c3ccccc3)c[nH]c12 (stereo not drawn)	HT1080 IDH1KD tx inconclusive, HT1080NT lethal 16.4µM
CC(=O)Nc1ccc(OCCCN2CCC(C(O)(c3ccccc3)c3ccccc3)CC2)cc1	HT1080 IDH1KD tx inconclusive, ATXN viability inconclusive
CCn1c(=O)c2sccc2n2c(CCC(=O)Nc3ccc(C(C)C)cc3)nnc12	none (no result: HT1080 IDH1KD tx, HT1080NT lethal)
COc1ccc(-c2nc3n(n2)C(c2ccc(OC)cc2)C(C(=O)Nc2cccnc2)=C(C)N3)cc1 (stereo not drawn)	none (no result: HT1080 IDH1KD tx, HT1080NT lethal)
COCCNc1nc(NCCNC(C)=O)c2sc(-c3ccccc3)cc2n1	HT1080 IDH1KD tx inconclusive, HT1080NT lethal inconclusive
COc1cccc(NC(=O)CN(C)C(=O)c2ccccc2-c2nc3ccccc3s2)c1	KB-V1 cytotox 18µM
CCNCc1cc(Cl)c(OCc2ccccc2)c(OCC)c1	HT1080 IDH1KD tx inconclusive, ATXN2 expr inh inconclusive, HT1080NT lethal 16.4µM
Nc1[nH]c(C(=O)c2ccccc2)c(-c2ccccc2Br)c1C(=O)c1ccccc1	ATXN viability inconclusive, KB-V1 cytotox inconclusive, HT1080NT lethal inconclusive
COc1cccc(NC(=O)Nc2ccncc2)c1	none
Cc1ccc(/C=C/C(=O)c2ccccc(=O)c2O)cc1C	HT1080 IDH1KD tx inconclusive, ATXN2 expr inh inconclusive, ATXN viability inconclusive, KB-V1 cytotox 20.6µM, KB-3-1 tox 9.2µM, HT1080NT lethal 18.4µM
CN(C)c1ccc(/C=C2\C=Cc3ccccc32)c(F)c1	none (no result: HT1080 IDH1KD tx, ATXN2 expr inh, ATXN viability, HT1080NT lethal)
NC(=O)c1cc(-c2ccccc2)sc1NC(=O)CN1CCCCC1	HT1080 IDH1KD tx 15µM, ATXN viability inconclusive, HT1080NT lethal inconclusive
CN(C)c1ccc(N=Nc2ccccc2C(=O)OCC(=O)N2CCCCCC2)cc1	ATXN viability inconclusive, KB-V1 cytotox 3.26µM, KB-3-1 tox inconclusive
COC(=O)CNc1c(-c2ccccn2)nc2ccc(Br)cn12	ATXN viability inconclusive, KB-V1 cytotox 5.2µM
O=C(c1[nH]ncc1-c1cccc(Br)c1)C1CO1 (stereo not drawn)	HT1080 IDH1KD tx inconclusive, ATXN viability inconclusive, KB-V1 cytotox inconclusive, KB-3-1 tox inconclusive, HT1080NT lethal 26µM
O=C(Cn1cnc2c(NCc3ccccc3)ncnc21)NCCCc1ccccc1	none
CCNc1nc(C)c2cc(Br)c(=O)n(CC)c2n1	HT1080 IDH1KD tx 2.1µM, KB-V1 cytotox 6.5µM, KB-3-1 tox inconclusive, HT1080NT lethal 2.9µM
C[C@H]1CN([C@@H](C)CO)S(=O)(=O)c2ccc(Br)cc2O[C@@H]1CN(C)C(=O)Cc1cccnc1	none
Cc1ccc2cc(CN(Cc3ccco3)C(=S)NCC3CCCO3)c(=O)[nH]c2c1C (stereo not drawn)	KB-V1 cytotox 4.11µM
CCCN(Cc1nnc(-c2ccccc2Cl)o1)C(=O)COc1ccc(Cl)cc1	ATXN viability inconclusive, KB-V1 cytotox 4.1µM
